A word on the AC50: it is the concentration giving half of the maximal activity seen.

Values joined by “and” are separate entries in the source; they are usually repeats but may differ in a detail not shown here. Identical values can stand only once. A structure can be active in one record and inactive in another. Active and inactive are the calls of the source. Rule for the calls: active = hit-call score of the fitted dose curve at least 0.9, where 1 is the maximum; inactive = score below 0.9.

Common to all, as to settings: mRNA level, 48 h; actives raise or lower the signal
Read-out in test [1]: Potassium channel subfamily K member 1 (KCNK1), KCNK1 (gene 3775)
The test is described as follows: LTEA_HepaRG_KCNK1: Life Technologies and Expression Analysis (LTEA) Assay for Potassium channel subfamily K member 1 (KCNK1) using HepaRG (AID 2283511). In outline: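 Differentiated HepaRG cells, 48 h exposure in serum-free induction medium with 0.5% DMSO; 8 concentrations, half-log from 100 uM, duplicate. KCNK1 mRNA by qRT-PCR, normalized to ACTB, GAPDH, POLR2A; bidirectional fit vs DMSO.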

Read-out in test [2]: Keratin 19 (KRT19), KRT19 (gene 3880)
The test is described as follows: LTEA_HepaRG_KRT19: Life Technologies and Expression Analysis (LTEA) Assay for Keratin 19 (KRT19) using HepaRG (AID 2283512). In outline: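 KRT19 transcript levels, measured by Fluidigm qRT-PCR against three housekeeping genes, are fitted for gain or loss of signal relative to DMSO. Human HepaRG cells receive test chemicals (top 100 uM, half-log steps, 0.5% DMSO) for 48 hours.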

Read-out in test [3]: JUN Transcription Factor, JUN (gene 3725)
Briefly: LTEA_HepaRG_JUN: Life Technologies and Expression Analysis (LTEA) Assay for JUN Transcription Factor using HepaRG (AID 2283513). In outline: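 Cells plated 48 h, medium switched to serum-free induction medium, then dosed 48 h (100 uM top, half-log dilutions, 0.5% DMSO). RNA isolated; JUN measured by qRT-PCR against three housekeeping genes; gain or loss fitted relative to DMSO.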

Read-out in test [4]: Lipase C (LIPC), LIPC (gene 3990)
The test is described as follows: LTEA_HepaRG_LIPC: Life Technologies and Expression Analysis (LTEA) Assay for Lipase C (LIPC) using HepaRG (AID 2283514). In outline:
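HepaRG cells, 48 h after plating, treated in duplicate for 48 h in serum-free induction medium over 8 half-log concentrations from 100 uM, 0.5% DMSO. LIPC mRNA by TaqMan qRT-PCR normalized to ACTB/GAPDH/POLR2A; bidirectional fit versus DMSO.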

Read-out in test [5]: Lipoprotein lipase (LPL), LPL (gene 4023)
Briefly: LTEA_HepaRG_LPL: Life Technologies and Expression Analysis (LTEA) Assay for Lipoprotein lipase (LPL) using HepaRG (AID 2283515). In outline:
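Differentiated HepaRG cells, plated 48 h, then exposed 48 h in serum-free induction medium to 8 concentrations (top 100 uM, half-log steps) in 0.5% DMSO, duplicate. LPL mRNA measured by qRT-PCR, normalized to ACTB, GAPDH and POLR2A.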

Read-out in test [6]: MicroRNA 122 (MIR122), gene 406906
The test is described as follows: LTEA_HepaRG_MIR122: Life Technologies and Expression Analysis (LTEA) Assay for MicroRNA 122 (MIR122) using HepaRG (AID 2283516). Note: the transcript read is the microRNA miR-122. Put shortly: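 HepaRG plated 48 h, switched to serum-free induction medium, then treated in duplicate for 48 h (100 uM top, half-log steps, 0.5% DMSO vehicle). RNA isolated, qRT-PCR performed, concentration-response fitted both directions relative to DMSO.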

Read-out in test [7]: matrix metalloproteinase-10 (MMP10), MMP10 (gene 4319)
Briefly: LTEA_HepaRG_MMP10: Life Technologies and Expression Analysis (LTEA) Assay for matrix metalloproteinase-10 (MMP10) using HepaRG (AID 2283517). Put shortly:
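Differentiated HepaRG cells in serum-free induction medium exposed 48 h in duplicate to 8-point half-log series up to 100 uM in 0.5% DMSO. mRNA quantified by qRT-PCR, normalised to ACTB, GAPDH, POLR2A; bidirectional fit versus DMSO.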

Read-out in test [8]: MYC, MYC (gene 4609)
The test is described as follows: LTEA_HepaRG_MYC: Life Technologies and Expression Analysis (LTEA) Assay for MYC using HepaRG (AID 2283518). Put shortly: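 HepaRG, ~100,000 cells/well, collagen I; 48 h plating; serum-free induction medium; 48 h dosing, duplicate, 100 uM top, half-log, 0.5% DMSO; total RNA → qRT-PCR MYC; gain/loss fit vs DMSO.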

Read-out in test [9]: matrix metalloproteinase-3 (MMP3), MMP3 (gene 4314)
The test is described as follows: LTEA_HepaRG_MMP3: Life Technologies and Expression Analysis (LTEA) Assay for matrix metalloproteinase-3 (MMP3) using HepaRG (AID 2283519). Put shortly:
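HepaRG cells (~100,000/well) in serum-free induction medium were dosed in duplicate for 48 h with an 8-point half-log series from 100 uM, 0.5% DMSO. MMP3 mRNA was quantified by Fluidigm TaqMan qRT-PCR, normalized to three housekeeping genes.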

Read-out in test [10]: Paternally Expressed 10 (PEG10), PEG10 (gene 23089)
The test is described as follows: LTEA_HepaRG_PEG10: Life Technologies and Expression Analysis (LTEA) Assay for Paternally Expressed 10 (PEG10) using HepaRG (AID 2283520). In outline:
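HepaRG, 48 h post-plating → serum-free induction medium → 48 h chemical exposure (duplicate, 8-pt, max 100 uM, half-log, 0.5% DMSO) → lysis in RLT → TaqMan qRT-PCR for PEG10, ACTB/GAPDH/POLR2A normalisation.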

Read-out in test [11]: Nuclear factor NF-kappa-B p105 subunit (Homo sapiens) (UniProt P19838)
Briefly: LTEA_HepaRG_NFKB1: Life Technologies and Expression Analysis (LTEA) Assay for Nuclear Factor Kappa B Subunit 1 (NFKB1) using HepaRG (AID 2283521).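 For outcome: TaqMan qRT-PCR transcript normalised to ACTB GAPDH and POLR2A housekeeping genes.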 In outline:
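Differentiated human HepaRG cells were exposed for 48 h in serum-free induction medium to eight concentrations (top 100 uM, half-log steps, 0.5% DMSO), in duplicate. NFKB1 mRNA was measured by TaqMan qRT-PCR, normalized to ACTB/GAPDH/POLR2A, and fitted bidirectionally against DMSO.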

Read-out in test [12]: Protein phosphatase 2A (PPP2R4), PTPA (gene 5524)
Briefly: LTEA_HepaRG_PPP2R4: Life Technologies and Expression Analysis (LTEA) Assay for Protein phosphatase 2A (PPP2R4) using HepaRG (AID 2283522). Put shortly: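 Readout is PPP2R4 transcript level by microfluidic qRT-PCR after 48 h chemical treatment of human HepaRG liver cells. Concentrations spanned 100 uM downward in half-log steps; gain or loss of signal was fitted relative to DMSO.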

Read-out in test [13]: Phosphatase and tensin (PTEN), PTEN (gene 5728)
Briefly: LTEA_HepaRG_PTEN: Life Technologies and Expression Analysis (LTEA) Assay for Phosphatase and tensin (PTEN) using HepaRG (AID 2283523). In outline: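 HepaRG cells, 48 h after plating, exposed in duplicate for 48 h in serum-free induction medium to 8 half-log concentrations up to 100 uM (0.5% DMSO). PTEN mRNA by qRT-PCR, normalized to ACTB, GAPDH, POLR2A; bidirectional fit versus DMSO.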

Read-out in test [14]: solute carrier (SLC22A1), SLC22A1 (gene 6580)
Briefly: LTEA_HepaRG_SLC22A1: Life Technologies and Expression Analysis (LTEA) Assay for solute carrier (SLC22A1) using HepaRG (AID 2283524). Put shortly:
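Differentiated human HepaRG cells in serum-free induction medium, exposed 48 h in duplicate to 8-point half-log series from 100 µM top in 0.5% DMSO. SLC22A1 mRNA by TaqMan qRT-PCR normalized to ACTB, GAPDH, POLR2A; bidirectional fit versus DMSO.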

Read-out in test [15]: Pyruvate Dehydrogenase Kinase 4 (PDK4), PDK4 (gene 5166)
Briefly: LTEA_HepaRG_PDK4: Life Technologies and Expression Analysis (LTEA) Assay for Pyruvate Dehydrogenase Kinase 4 (PDK4) using HepaRG (AID 2283525). Put shortly: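 HepaRG cells plated 48 h, then switched to serum-free induction medium and exposed in duplicate for 48 h to 8 half-log concentrations from 100 uM in 0.5% DMSO. PDK4 mRNA measured by qRT-PCR, normalized to ACTB, GAPDH and POLR2A; bidirectional fit versus DMSO.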

Read-out in test [16]: NAD(P)H dehydrogenase [quinone] 1 (NQO1), NQO1 (gene 1728)
The test is described as follows: LTEA_HepaRG_NQO1: Life Technologies and Expression Analysis (LTEA) Assay for NAD(P)H dehydrogenase [quinone] 1 (NQO1) using HepaRG (AID 2283526). Put shortly: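 HepaRG, 48 h post-plating → serum-free induction medium → test chemical 48 h (duplicate, 100 uM top, half-log x8, 0.5% DMSO) → RNA isolation → qRT-PCR, ACTB/GAPDH/POLR2A normalization; bidirectional curve fit vs DMSO baseline.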

Read-out in test [17]: Nuclear factor erythroid 2-related factor 2 (Homo sapiens) (UniProt Q16236)
Briefly: LTEA_HepaRG_NFE2L2: Life Technologies and Expression Analysis (LTEA) Assay for Nuclear factor erythroid 2-related factor 2 (NFE2L2) Transcription Factor using HepaRG (AID 2283527).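 For outcome: TaqMan qRT-PCR transcript level normalised to ACTB GAPDH and POLR2A housekeeping genes.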 Put shortly:
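Differentiated human HepaRG cells, serum-free induction medium, exposed 48 h in duplicate to eight half-log concentrations up to 100 uM in 0.5% DMSO. NFE2L2 mRNA by Fluidigm TaqMan qRT-PCR, normalised to ACTB, GAPDH, POLR2A; bidirectional change versus DMSO.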

Read-out in test [18]: succinate dehydrogenase complex iron sulfur subunit B (SDHB), SDHB (gene 6390)
The test is described as follows: LTEA_HepaRG_SDHB: Life Technologies and Expression Analysis (LTEA) Assay for succinate dehydrogenase complex iron sulfur subunit B (SDHB) using HepaRG (AID 2283528). Put shortly:
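HepaRG, 48 h exposure, 8-pt half-log series from 100 uM in 0.5% DMSO, duplicates. Readout: SDHB mRNA by Fluidigm qRT-PCR vs housekeeping genes; bidirectional fit relative to DMSO.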

Read-out in test [19]: Signal transducer and activator of transcription 3 (Homo sapiens) (UniProt P40763)
The test is described as follows: LTEA_HepaRG_STAT3: Life Technologies and Expression Analysis (LTEA) Assay for Signal transducer and activator of transcription (STAT3) using HepaRG (AID 2283529). In outline: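 Differentiated HepaRG cells, serum-free induction medium, dosed 48 h in duplicate, 8 half-log concentrations from 100 uM in 0.5% DMSO. STAT3 mRNA by qRT-PCR, normalised to ACTB, GAPDH, POLR2A; bidirectional fit versus DMSO.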

Read-out in test [20]: solute carrier (SLCO1B1), SLCO1B1 (gene 10599)
The test is described as follows: LTEA_HepaRG_SLCO1B1: Life Technologies and Expression Analysis (LTEA) Assay for solute carrier (SLCO1B1) using HepaRG (AID 2283530). In outline:
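HepaRG, serum-free induction medium, 48 h dosing, 8-pt half-log from 100 uM, 0.5% DMSO vehicle, duplicates. Readout: SLCO1B1 mRNA, qRT-PCR, ACTB/GAPDH/POLR2A normalization; up or down fit vs DMSO.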

Signal transducer and activator of transcription 3 (Homo sapiens), sequence (P40763 whole entry, looked up): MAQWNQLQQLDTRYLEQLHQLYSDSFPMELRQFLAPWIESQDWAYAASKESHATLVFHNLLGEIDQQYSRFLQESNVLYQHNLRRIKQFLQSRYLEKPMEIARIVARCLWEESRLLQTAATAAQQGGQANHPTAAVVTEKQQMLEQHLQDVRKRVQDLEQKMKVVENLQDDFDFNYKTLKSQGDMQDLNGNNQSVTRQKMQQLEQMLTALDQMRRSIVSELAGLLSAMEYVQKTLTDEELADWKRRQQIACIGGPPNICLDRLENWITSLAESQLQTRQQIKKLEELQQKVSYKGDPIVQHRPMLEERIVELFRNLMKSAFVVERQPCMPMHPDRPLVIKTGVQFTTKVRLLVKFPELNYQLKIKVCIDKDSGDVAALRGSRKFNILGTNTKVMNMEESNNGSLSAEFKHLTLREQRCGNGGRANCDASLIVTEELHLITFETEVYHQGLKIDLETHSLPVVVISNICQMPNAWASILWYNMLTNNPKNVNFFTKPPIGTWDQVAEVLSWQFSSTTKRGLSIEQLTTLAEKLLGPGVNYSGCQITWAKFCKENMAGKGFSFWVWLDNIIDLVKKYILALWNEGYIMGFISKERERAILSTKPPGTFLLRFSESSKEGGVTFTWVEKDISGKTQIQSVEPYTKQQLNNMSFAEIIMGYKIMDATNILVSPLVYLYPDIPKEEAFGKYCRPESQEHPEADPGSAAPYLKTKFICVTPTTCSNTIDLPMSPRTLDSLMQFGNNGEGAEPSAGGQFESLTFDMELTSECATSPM
Nuclear factor NF-kappa-B p105 subunit (Homo sapiens), sequence (P19838 whole entry, looked up): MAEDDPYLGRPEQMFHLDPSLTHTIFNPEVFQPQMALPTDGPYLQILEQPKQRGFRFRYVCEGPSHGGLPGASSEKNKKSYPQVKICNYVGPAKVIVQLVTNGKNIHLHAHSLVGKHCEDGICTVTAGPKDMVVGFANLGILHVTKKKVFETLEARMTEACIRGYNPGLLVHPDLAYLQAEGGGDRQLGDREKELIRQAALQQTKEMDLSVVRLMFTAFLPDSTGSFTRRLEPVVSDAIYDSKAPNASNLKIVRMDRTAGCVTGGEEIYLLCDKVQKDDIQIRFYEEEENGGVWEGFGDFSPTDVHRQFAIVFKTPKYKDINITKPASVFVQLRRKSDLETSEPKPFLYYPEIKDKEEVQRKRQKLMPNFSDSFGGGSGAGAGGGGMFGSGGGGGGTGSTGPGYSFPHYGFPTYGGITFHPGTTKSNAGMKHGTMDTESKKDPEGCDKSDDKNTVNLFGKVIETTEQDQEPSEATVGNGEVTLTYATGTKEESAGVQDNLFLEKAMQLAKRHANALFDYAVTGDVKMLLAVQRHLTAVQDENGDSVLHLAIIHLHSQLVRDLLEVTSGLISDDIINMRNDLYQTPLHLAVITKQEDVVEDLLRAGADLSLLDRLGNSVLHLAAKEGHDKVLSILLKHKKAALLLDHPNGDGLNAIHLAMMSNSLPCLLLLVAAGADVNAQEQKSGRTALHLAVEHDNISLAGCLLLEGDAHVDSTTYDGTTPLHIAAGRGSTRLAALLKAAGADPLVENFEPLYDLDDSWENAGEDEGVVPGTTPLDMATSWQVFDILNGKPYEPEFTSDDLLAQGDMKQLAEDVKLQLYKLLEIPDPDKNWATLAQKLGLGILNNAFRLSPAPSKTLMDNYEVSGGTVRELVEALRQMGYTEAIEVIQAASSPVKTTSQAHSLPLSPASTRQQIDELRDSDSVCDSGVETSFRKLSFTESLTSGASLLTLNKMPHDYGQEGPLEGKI
Nuclear factor erythroid 2-related factor 2 (Homo sapiens), sequence (Q16236 whole entry, looked up): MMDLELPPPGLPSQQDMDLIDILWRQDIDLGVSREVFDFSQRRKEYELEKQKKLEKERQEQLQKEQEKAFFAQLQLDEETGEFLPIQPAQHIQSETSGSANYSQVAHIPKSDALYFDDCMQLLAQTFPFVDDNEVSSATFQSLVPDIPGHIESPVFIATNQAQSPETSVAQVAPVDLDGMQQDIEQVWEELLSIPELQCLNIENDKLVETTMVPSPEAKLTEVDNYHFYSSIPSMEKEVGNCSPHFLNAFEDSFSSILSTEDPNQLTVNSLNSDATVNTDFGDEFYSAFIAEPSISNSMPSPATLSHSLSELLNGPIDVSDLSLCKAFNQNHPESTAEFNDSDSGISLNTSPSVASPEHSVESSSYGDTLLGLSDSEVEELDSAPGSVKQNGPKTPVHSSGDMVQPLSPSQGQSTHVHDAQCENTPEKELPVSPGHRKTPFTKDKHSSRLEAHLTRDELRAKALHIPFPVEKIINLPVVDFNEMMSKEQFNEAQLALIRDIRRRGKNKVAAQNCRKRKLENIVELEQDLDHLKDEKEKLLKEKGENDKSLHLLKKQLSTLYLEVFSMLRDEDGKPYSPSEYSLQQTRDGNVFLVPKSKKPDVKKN

For `CCCCOCCOCCO`, the molecule was classed as inactive in [1], in test [2], in test [3], in test [4], in test [5] and in [6]. Besides, the call in test [7], in test [8], in test [9], in test [10], in test [11] and in test [12] was inactive. In addition, the result in test [13], in test [14], in test [15], in test [16], in [17] and in test [18] was inactive. In addition, the result in test [19] and in test [20] was inactive.

For `CC/C(=C(\c1ccccc1)c1ccc(OCCN(C)C)cc1)c1ccccc1`, the AC50 in test [2] was 11.2 µM (active); in test [3], 74.6 µM (active) and 89.2 µM (active); in test [4], 93.9 µM (active); in [5], 76.5 µM (active); in test [7] it was 75 µM (active) and 50 µM (active); in test [8], 85.6 µM (active). For the same molecule, the AC50 in [9] is 86.1 µM (active) and 92.9 µM (active); in [10], 53.8 µM (active) and 94 µM (active); in test [11], 81.9 µM (active); in test [13] it was 93.3 µM (active); in [14], 42.3 µM (active) and 15.8 µM (active); in test [15], 69.2 µM (active). The AC50 in [16] was 79.9 µM (active); in [17], 77.1 µM (active); in test [18] it was 81.1 µM (active); in test [19], 60.3 µM (active) and 95.8 µM (active); in [20] it was 45.8 µM (active). In addition, the result in test [2], in test [4], in test [5], in [6], in test [8] and in test [11] was inactive. The molecule was classed as inactive in test [12], in test [13], in test [15], in [16], in test [17] and in [18]. The result in test [20] was inactive.

In the case of `C=C(C)C(N)=O`, the outcome in test [1], in test [2], in test [3], in test [4], in [5] and in [6] was inactive. For the same molecule, the result in test [7], in test [8], in [9], in [10], in test [11] and in test [12] was inactive. The call in [13], in [14], in test [15], in test [16], in [17] and in test [18] was inactive. Moreover, the molecule was called inactive in [19] and in test [20].

The values are drawn from PubChem BioAssay (EPA / NIEHS).
